# BJeLR lethal: MLPCN primary cell-based screen for lethality selective to Ras in HRASV12 cells; BJeLR (HRASV12) viability, CellTiter-Glo ATP luminescence, 48 h; inhibition, % (no concentration beside the values); 300,000 tested, 0.17% active; AID 1554, 2009; in the data active = inhibition above about 50%
# PfHsp40 rescue: rescue of yeast from PfHsp40 toxicity, primary screen, S. cerevisiae, ATP luminescence | S. cerevisiae expressing PfHsp40, growth rescue | 340,000 tested, 0.68% active | growth rescue, % at 12.5 µM; in the data active = growth rescue above about 28%, passing the limit was not always enough;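 also: yeast W303a lacking pdr1 and pdr3 grown in galactose medium; growth measured after three days at 30 °C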
# MazEF act: activators of E. coli MazEF toxin-antitoxin RNase, primary screen, biochemical, fluorescence, uHTS | activation, % at 20 µM | Endoribonuclease toxin MazF (Escherichia coli (strain K12)), P0AE70 | AID 504720, 2011 | 350,000 tested, 0.32% active | FAM/BHQ RNA-DNA oligo cleavage fluorescence, 5 h; in the data active = activation above about 50%
# Target sequence (P0AE70 whole entry, looked up): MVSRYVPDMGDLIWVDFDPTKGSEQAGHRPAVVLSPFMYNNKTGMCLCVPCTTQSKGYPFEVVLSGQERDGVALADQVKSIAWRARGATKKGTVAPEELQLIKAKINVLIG
# DUSP3 inh: VHR1 phosphatase inhibitors, primary screen, biochemical, absorbance, uHTS; recombinant VHR phosphatase, pNPP absorbance; inhibition, % at 13.3 µM; 290,000 tested, 0.52% active; in the data active = inhibition above about 50%
# Target sequence (P51452 whole entry, looked up): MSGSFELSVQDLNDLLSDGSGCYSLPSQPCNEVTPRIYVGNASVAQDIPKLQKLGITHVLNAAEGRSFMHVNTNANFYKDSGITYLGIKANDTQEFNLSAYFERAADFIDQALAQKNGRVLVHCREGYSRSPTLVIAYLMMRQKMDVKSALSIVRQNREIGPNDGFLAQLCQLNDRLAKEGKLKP
# BH1578 lux ind: inducers of Vibrio cholerae quorum light production without autoinducers, primary screen, BH1578 luxS cqsA deficient, single point; AID 588436, 2011; 350,000 tested, 0.16% active; activation, % at 18.7 µM; V. cholerae BH1578 lux reporter, luminescence, 6 h; in the data active = activation mostly above about 9.7%, no sharp cut-off
# 3CLpro inhibitor: SARS-CoV 3CLpro protease inhibitors, primary screen, biochemical, quenched FRET; Replicase polyprotein 1ab (Severe acute respiratory syndrome coronavirus), P0C6X7; recombinant SARS-CoV 3CLpro, quenched FRET peptide cleavage; inhibition, % at 6 µM; 290,000 tested, 0.14% active; AID 1706, 2009; in the data active = inhibition above about 12%
# Active calls of the source: *; i = inactive; nt = no result given; + = active, no number. Hits are enriched below; roughly 1.7% of the tested compounds scored in any of these assays.
SMILES,BJeLR lethal,PfHsp40 rescue,MazEF act,DUSP3 inh,BH1578 lux ind,3CLpro inhibitor
CNC(=S)N/N=C(\C)c1ccc(N2CCOCC2)cc1,-2.5,203.2*,2.6,22.7,-0.3,-6.2
COc1cc(SC)ccc1C(=O)Nc1nc2ccccc2[nH]1,121.2*,-0.1,7.2,25.9,-0.2,-7.2
c1ccc(-c2ccc(C(c3ccccc3)n3ccnc3)cc2)cc1 (configuration not stated),-13.1,175.7*,-10.6,20.1,4.2,1.2
CN(C)c1ccc2c(c1)OC(N)=C(C#N)C2c1cccc(F)c1 (configuration not stated),10.4,0.1,51.6*,-29.1,1.0,-2.9
COc1ccccc1Nc1cc(C(=O)NCCCN2CCOCC2)c2ccccc2n1,-2.0,68.3*,6.7,17.0,-0.3,-5.7
Cc1ccc(-c2csc3ncnc(Cl)c23)cc1,-1.1,2.1,3.8,-7.4,i,3.5
Cc1cccc(C2=NN(c3ccccc3)[C@@H](C(=O)N3CCOC3=O)[C@@H]2C)c1,nt,33.5*,1.2,nt,i,nt
CCc1ccc2nc(N3C(=O)C(O)=C(C(=O)c4ccco4)C3c3cccs3)sc2c1 (configuration not stated),5.7,3.9,78.8*,13.2,-0.6,0.2
CC(C)CNc1nc(N)c([N+](=O)[O-])c(N2CCCCCC2)n1,4.8,0.9,4.6,15.5,i,-0.4
CCOc1cccc(/C=N/NC(=O)c2cc(-c3cccn3C)n[nH]2)c1O,10.2,36.3*,-8.2,10.3,-0.4,6.5
Nc1c(C(=O)c2ccc(Cl)cc2)sc2nc3c(cc12)CCC3,4.9,1.2,70.4*,-32.7,1.4,-4.5
COc1cccc(CC(=O)N2CCC(CCC(=O)Nc3cccc(OC)c3)CC2)c1,7.3,-0.3,2.9,1.8,-2.6,1.9
Cc1c(CCCl)c(Cl)n2c(nc3ccccc32)c1C#N,nt,-0.2,29.4,nt,-0.8,nt
COc1cc(OC)cc(N(C(=O)CNC(=O)c2ccco2)C(C(=O)NCC2CCCO2)c2ccccc2)c1 (configuration not stated),3.3,-1.4,7.1,58.5*,-0.4,-6.9
COc1ccc(C(C)NC(=O)CCc2ccccc2)cc1 (configuration not stated),0.2,-1.9,5.7,14.9,-0.5,-1.1
Cc1ccc(C)c(S(=O)(=O)Nc2ccc(O)cc2)c1,8.2,-0.7,1.1,29.0,i,5.2
COc1ccc(Br)c(C(=O)OCc2cc(=O)oc3cc(C)ccc23)c1,-7.8,-0.7,86.4*,11.5,-0.4,3.5
O=C(NCCCn1ccnc1)Nc1ccc(Cl)c(Cl)c1,1.1,45.6*,0.1,27.2,nt,-0.6
CN(C)C/C=C/C(O)(c1ccccc1)c1ccccc1,1.0,-2.0,10.7,25.3,-0.6,1.4
O=C(Nc1c[nH]c(=O)[nH]c1=O)c1cccc([N+](=O)[O-])c1,-18.3,-0.1,-20.4,55.7*,-0.2,-3.6
CC(C)NC(=O)c1ccc2sc([C@@H]3O[C@H](CO)[C@H](O)[C@H](O)[C@H]3O)nc2c1,nt,nt,nt,nt,0.9,nt
O=C(C1=NN[C@@H]2C(=O)N(c3cccc(C(F)(F)F)c3)C(=O)[C@H]12)c1ccc2ccccc2n1,-6.0,8.4,96.5*,4.0,0.2,1.0
CC(C)Cc1nnc(NC(=O)C2CC(=O)N(c3ccc4c(c3)OCCO4)C2)s1 (configuration not stated),nt,2.5,-1.9,nt,-3.1,nt
Cc1cc2c(cn1)C(CCC#N)(CCC#N)c1ccccc1-2,-3.8,54.4*,2.0,-4.9,-0.9,3.0
CCOC(=O)C1CCN(C(=O)c2cccc(N3C(=O)NC4CC3(C)Oc3ccc(C)cc34)c2)CC1 (configuration not stated),-5.2,-0.4,10.2,5.5,-0.4,-0.4
CCCCn1c(C(C)NC(=O)CC)nc2ccccc21 (configuration not stated),-2.0,-2.5,9.0,2.0,-1.6,-1.4
O=C(C1=NN[C@@H]2C(=O)N(c3cccc(F)c3)C(=O)[C@H]12)c1ccc2ccccc2n1,0.1,0.0,72.9*,32.7,i,-0.2
Cc1cccc(C2=NN(c3ccc(Br)cc3)[C@@H](C(=O)N3CCOC3=O)[C@@H]2C)c1,nt,1.3,-2.3,nt,-1.1,nt
